Screening results from PubChem BioAssay.
GDH-TPI counter = inhibits GDH-TPI coupling enzymes, artifact for Mtb FBA screen | GDH-TPI coupled enzyme counterscreen, NADH absorbance | inhibition, % at 4.8 µM | 360,000 compounds, 1.2% hits | AID 588335
Mtb FBA inh = inhibits M. tuberculosis FBA enzyme; P9WQA3; purified M. tuberculosis FBA, fluorescence read-out; inhibition, % at 1 µM; 360,000 compounds, 2.3% hits; in the data active means inhibition above about 27%
SARS 3CLpro inh = SARS-CoV 3CLpro protease inhibition. P0C6X7. recombinant SARS-CoV 3CLpro, quenched FRET peptide cleavage. inhibition, % at 6 µM. 290,000 compounds, 0.14% hits. AID 1706; in the data active means inhibition above about 12%
CCHF vOTU inh = CCHFV vOTU protease inhibition. Pep-AMC fluorescence. inhibition, % at 11.5 µM. 370,000 compounds, 0.55% hits
DUSP3 inh = blocks human VHR1 dual specificity phosphatase; inhibition, % at 13.3 µM; recombinant VHR phosphatase, pNPP absorbance; 290,000 compounds, 0.52% hits; P51452; in the data active means inhibition above about 50%
RecA splice inh = inhibitors of M. tuberculosis RecA intein splicing; inhibition, % (test concentration not listed); 290,000 compounds, 0.75% hits; cell-free RecA intein splicing, fluorescence; in the data active means inhibition above about 30%; inconclusive means no clear call, values can overlap the other calls
Target sequence (P9WHJ3 whole entry, looked up, canonical isoform): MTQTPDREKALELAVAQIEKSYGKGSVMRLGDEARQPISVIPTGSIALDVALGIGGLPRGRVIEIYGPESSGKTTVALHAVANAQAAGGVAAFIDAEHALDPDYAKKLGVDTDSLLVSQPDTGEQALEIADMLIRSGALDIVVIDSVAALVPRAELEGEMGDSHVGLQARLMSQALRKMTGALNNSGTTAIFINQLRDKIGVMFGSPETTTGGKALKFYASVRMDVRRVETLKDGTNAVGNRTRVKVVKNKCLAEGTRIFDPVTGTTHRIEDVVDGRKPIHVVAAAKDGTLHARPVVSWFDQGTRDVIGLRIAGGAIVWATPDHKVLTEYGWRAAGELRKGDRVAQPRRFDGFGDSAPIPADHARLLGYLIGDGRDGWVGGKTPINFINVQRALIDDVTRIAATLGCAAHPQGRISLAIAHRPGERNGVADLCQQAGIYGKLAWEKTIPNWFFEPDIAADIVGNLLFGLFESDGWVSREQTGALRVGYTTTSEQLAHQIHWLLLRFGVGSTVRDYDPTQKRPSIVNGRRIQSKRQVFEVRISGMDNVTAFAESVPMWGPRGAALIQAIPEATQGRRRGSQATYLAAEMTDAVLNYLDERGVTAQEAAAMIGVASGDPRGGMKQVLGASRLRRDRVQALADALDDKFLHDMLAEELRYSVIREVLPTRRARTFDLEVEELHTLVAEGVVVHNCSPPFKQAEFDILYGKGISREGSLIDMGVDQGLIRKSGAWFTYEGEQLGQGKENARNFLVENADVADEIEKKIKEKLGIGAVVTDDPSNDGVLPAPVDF
GFP chromo cs = counter-screen GFP chromophore formation inhibition; cell-free GFP chromophore formation, fluorescence; shares compounds with RecA splice inh; EC50, µM; 2,100 compounds, 83% hits; AID 434968; call rule not given here
Of the large screens only hits and unclear results are named; the others gave an inactive call (follow-up assays come after a bar, where shown). Only some compounds are listed: those with a hit (about 4.7% of all), similar ones and a draw of the others. Unless noted, no stated cut-off is given here; in the data, active means inhibition above about 30%; inactive means the rest.

COc1cc(-c2cc3nc(NCc4ccco4)ccn3n2)cc(OC)c1OC	none (no result: SARS 3CLpro inh, DUSP3 inh, RecA splice inh)
CCOc1cc(C(c2c(C)[nH][nH]c2=O)c2c(C)[nH][nH]c2=O)ccc1OS(=O)(=O)c1ccc(C)cc1	RecA splice inh 97 | GFP chromo cs 0.49
Cn1c(/C=C/c2ccccc2)nc2ccccc2c1=O	none
O=[N+]([O-])c1ccc(-c2cnc(NO)nc2)cc1	none
CN(C)c1ccc(/C=C/C(=O)c2ccc3c(c2)OCCO3)cc1[N+](=O)[O-]	none
COc1ccc(NC(=O)Cn2c(CCC(=O)O)ccc2-c2ccccc2)cc1	none
CC1(c2ccccc2)NC(=O)N(CC(=O)Nc2ccc(N3CCOCC3)cc2N2CCOCC2)C1=O (stereo unspecified)	none (no result: SARS 3CLpro inh, DUSP3 inh)
C/C(CC(=O)Nc1ccc(F)cc1)=N\NC(=O)COc1ccccc1	RecA splice inh 65.8 | GFP chromo cs 21.8
CCOc1cc(C2C(C#N)=C(N)Oc3n[nH]c(-c4ccccc4)c32)ccc1O (stereo unspecified)	RecA splice inh 82.9 | GFP chromo cs 6.4
Cc1cccc(Cn2nnc3c2C(=O)c2ccccc2C3=O)c1	RecA splice inh 37.4 | GFP chromo cs 9.93
Oc1cccc(Nc2nc(-c3ccccc3Cl)nc3ccccc23)c1	RecA splice inh 35 | GFP chromo cs inactive
O=c1cc(-c2ccccc2)[nH][nH]1	RecA splice inh 97 | GFP chromo cs 2.2
CC(=O)Oc1c(Br)cc(N(C(C)=O)S(=O)(=O)c2ccccc2)c2ccccc12	RecA splice inh 36.6 | GFP chromo cs 5.3
CCC1=Nc2cc(C(=O)NCCN3CCCC3)ccc2Sc2ccccc21	DUSP3 inh 57.7, RecA splice inh 37.5 | GFP chromo cs inactive
C#CCOC(=O)c1ccccc1C(=O)n1nnc2ccccc21	RecA splice inh 50.5 | GFP chromo cs 35.1
COc1cccc(/C=C2\SC(=S)N(CC(=O)N(C)C3CCS(=O)(=O)C3)C2=O)c1 (stereo unspecified)	none
CC(=O)c1cccc(OCC(O)CN2CCN(C(=O)c3ccco3)CC2)c1 (stereo unspecified)	none
COc1ccccc1N1CCN(C2CCCN(C(=O)CCC(=O)N(C)C)C2)CC1 (stereo unspecified)	none
O=C(Nc1ncc([N+](=O)[O-])s1)c1ccco1	RecA splice inh 30.9 | GFP chromo cs 21.1
COc1ccc(S(=O)(=O)N2CCCOC2CNC(=O)C(=O)NCc2ccccn2)cc1 (stereo unspecified)	none
Nc1nc(-c2ccco2)nn1C(=O)c1ccc(Cl)cc1	RecA splice inh 34.3 | GFP chromo cs inactive
CCCCn1[nH]c(-c2ccccc2)cc1=O	RecA splice inh 97 | GFP chromo cs 2.8
CCCc1cc(=O)oc2c(C)c(OCC(=O)NC3CCN(Cc4ccccc4)CC3)ccc12	none
N#Cc1nc(-c2ccccc2F)oc1NCCc1ccccn1	none (no result: SARS 3CLpro inh)
C1=C(c2ccccc2)Nc2ncnn2C1c1ccccc1 (stereo unspecified)	none (no result: SARS 3CLpro inh, DUSP3 inh)
CC(C)(C)S(=O)(=O)N1C[C@@H]2C(=C(CCO)C[C@@H]3C(=O)N(c4ccccc4)C(=O)[C@@H]32)[C@H]1CCO	none (no result: GDH-TPI counter, Mtb FBA inh, SARS 3CLpro inh, DUSP3 inh, RecA splice inh)
Cc1ccc(-c2[nH]nc3c2C(c2cccnc2)C(C#N)=C(N)O3)cc1 (stereo unspecified)	RecA splice inh 69.1 | GFP chromo cs 13.5
O=C(NCCc1c[nH]c2ccccc12)c1ccc2[nH]c(=O)c(=O)[nH]c2c1	none
Cc1cn2c(-c3ccncc3)nnc2s1	none
CCOc1ccc(C(c2c(C)[nH][nH]c2=O)c2c(C)[nH][nH]c2=O)cc1OC	RecA splice inh 94 | GFP chromo cs 0.44
Clc1ccc(CSC(Cn2ccnc2)c2ccc(Cl)cc2Cl)cc1 (stereo unspecified)	RecA splice inh 41.7 | GFP chromo cs 23.1
CCOC(=O)c1sc(NC(=O)CCN2CCN(CC)CC2)c(C(=O)OCC)c1C	none
CCOc1ccc2nc(NC(=O)c3ccco3)sc2c1	none
COc1ccc(O[C@@H]2O[C@H](COC(C)=O)[C@@H](OC(C)=O)[C@H](OC(C)=O)[C@H]2NC(C)=O)cc1	none
CC1(C)Cc2c(C#N)c(NC3CCCCC3)nc(-c3ccco3)c2CO1	none (no result: CCHF vOTU inh)
CC(C)(C)OC(=O)N1CCCC(C(=O)Nc2ccc(C(=O)NCc3ccccc3)cc2)C1 (stereo unspecified)	none (no result: SARS 3CLpro inh, DUSP3 inh, RecA splice inh)
COc1ccc(-c2oc(NC(=O)CCl)c(C#N)c2-c2ccc(OC)cc2)cc1	RecA splice inh 90 | GFP chromo cs 1.4
O=S1(=O)N[C@@H](Cc2ccccc2)COc2cc(NC3CC3)ccc21	none (no result: GDH-TPI counter, Mtb FBA inh, SARS 3CLpro inh, DUSP3 inh, RecA splice inh)
COC(=O)c1cc([N+](=O)[O-])c(-n2ccnc2)c([N+](=O)[O-])c1	RecA splice inh 71.2 | GFP chromo cs 10.9
c1cncc(CNc2ncnc3sc4c(c23)CCCC4)c1	RecA splice inh 36.5 | GFP chromo cs inactive
OC(COc1cccc2ccccc12)CN1CCN(c2ccccc2)CC1 (stereo unspecified)	none
O=C(O)CCc1nc2ccccc2n(CCc2ccccc2)c1=O	none
Cc1ccc2c(c1)N(C(=O)CSc1nncn1C)C(C)(C)c1ssc(=S)c1-2	RecA splice inh 39 | GFP chromo cs 14
CCOC(=O)c1cnc(-n2[nH]c(C)c(Cc3ccccc3)c2=O)[nH]c1=O	RecA splice inh 33 | GFP chromo cs 34
CCN(CC)CCOc1ccc(/C(=C(\Cl)c2ccccc2)c2ccccc2)cc1	RecA splice inh 36 (no result: SARS 3CLpro inh, DUSP3 inh) | GFP chromo cs 18
N#CC1=C(N)Oc2nc(-c3ccccc3)[nH]c2C1c1cccnc1 (stereo unspecified)	RecA splice inh 77.5 | GFP chromo cs 22.7
O=C(CCl)NC(=O)NC12CC3CC(CC(C3)C1)C2	RecA splice inh 58.7 | GFP chromo cs 28.7
Cc1ccc2oc(C(=O)NCCCN3CCOCC3)c(C)c2c1	none
COc1ccc(NC(=O)C2CCCO2)cc1 (stereo unspecified)	none
Cc1ccccc1N1Cc2ccccc2C1	none
N#CC(C#N)=NNc1ccc(S(=O)(=O)N2CCCCC2)cc1	RecA splice inh 58 | GFP chromo cs 19
CCc1[nH]nc2c1C(c1ccsc1)C(C#N)=C(N)O2 (stereo unspecified)	RecA splice inh 76.7 | GFP chromo cs 26.2
O=c1[nH]cc(NCCc2ccccc2)c(=O)[nH]1	RecA splice inh 51.9 | GFP chromo cs 5.49
Cc1ccc(C2NC(=O)NC(O)(C(F)(F)F)C2C(=O)c2ccccc2)o1 (stereo unspecified)	none
C/C(CC(=O)Nc1ccccc1[N+](=O)[O-])=N\NC(=O)COc1ccccc1C	RecA splice inh 69.4 | GFP chromo cs 21.1
Nc1c2c(nc3cccc(Cl)c13)N(c1ccccc1)CC2	none
CCCc1cc(=O)n2[nH]c(-c3ccccc3)cc2n1	none
O=C(NCC1(c2ccccc2)CCCC1)C1(c2ccccc2)CCCC1	RecA splice inh 30.1 | GFP chromo cs inactive
O=S(=O)(NCC1CCCN(Cc2ccccc2O)C1)c1cccc2cccnc12 (stereo unspecified)	none
CC(C)(C)c1ccc(-c2cn(C[C@H](Cc3ccccc3)n3c(=O)c4ccccc4n3Cc3ccno3)nn2)cc1	none (no result: GDH-TPI counter, Mtb FBA inh, SARS 3CLpro inh, DUSP3 inh, RecA splice inh)
Cc1ccccc1NC(=O)c1ccc2c(c1)OCCO2	none
O=S(=O)(Nc1cccc(-c2nnco2)c1)c1ccc(Cl)cc1	none (no result: RecA splice inh)
CCOC(=O)C1CCN(Cc2cc(C(C)C)c(O)c(C(C)C)c2)CC1	RecA splice inh 59 | GFP chromo cs inactive
